In PMC5540273 (PLoS ONE, 2017):

How the values were obtained:
Settings in all cases: concentration: 1 μM, replicates: in singlicate; n = 1
[1] = tested on: MET
[2] = tested on: T1, MINK
T1 construct: gene MINK1

[3] = tested on: MKK7
[4] = tested on: MKNK1
[5] = tested on: MKNK2
[6] = tested on: T2, MLCK
T2 construct: gene MYLK3

[7] = tested on: T3, MLK1
T3 construct: gene MAP3K9

[8] = tested on: MLK2
[9] = tested on: MLK3
[10] = tested on: MRCKA
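Also: KINOMEscan kinase panel screen.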

| Structure (SMILES) | %Inh [1] [%] | %Inh [2] [%] | %Inh [3] [%] | %Inh [4] [%] | %Inh [5] [%] | %Inh [6] [%] | %Inh [7] [%] | %Inh [8] [%] | %Inh [9] [%] | %Inh [10] [%] |
| --- | --- | --- | --- | --- | --- | --- | --- | --- | --- | --- |
| Nc1n[nH]c2ncc(-c3ccccc3)cc12 [SB-517081] | 0 | 11 | 0 | 53 | 88 | 0 | 17 | 0 | 0 | 3 |
| O=c1cc(N2CCOCC2)nc2n(Cc3ccc(F)c(Cl)c3)ccn12 [GSK2297099] | 0 | 0 | 0 | 5 | 1 | 7 | 0 | 0 | 0 | 0 |
| CCc1nc(-c2cccc(C)c2)c(-c2ccncc2)s1 | 4 | 50 | 0 | 0 | 16 | 6 | 0 | 0 | 17 | 0 |
| COc1ccc(-c2cc3c(C)nc(N)nc3n([C@H]3CC[C@H](O)CC3)c2=O)cn1 | 0 | 0 | 0 | 0 | 0 | 0 | 0 | 0 | 0 | 0 |
| COc1cccc(C2=C(Nc3cccc(C(=O)O)c3)C(=O)NC2=O)c1 [SB-390770] | 0 | 7 | 15 | 2 | 0 | 0 | 0 | 47 | 45 | 17 |
| O=C(NCc1cccs1)c1cc(C(=O)c2c(Cl)cccc2Cl)c[nH]1 [GW823670] | 5 | 0 | 0 | 0 | 0 | 0 | 10 | 13 | 0 | 0 |
| CCS(=O)(=O)c1ccc(OC)c(Nc2ncc(-c3ccc(F)cc3)o2)c1.Cl [GW591947] | 0 | 0 | 0 | 0 | 0 | 0 | 0 | 0 | 6 | 10 |
| CCS(=O)c1ccc(-c2coc3ccc(-c4nnc(C)o4)cc23)cc1 (stereo not drawn) | 0 | 15 | 23 | 17 | 1 | 0 | 0 | 7 | 15 | 0 |
| Cl.c1ccc(Cn2cnc3cc(Nc4ncnc5ccccc45)ccc32)cc1 [GW272142] | 33 | 0 | 17 | 0 | 6 | 0 | 0 | 0 | 11 | 16 |
| Cc1cccc(-c2nc(Nc3ccc4c(cnn4C)c3)c3ccccc3n2)n1 [GW876731] | 3 | 16 | 10 | 100 | 9 | 28 | 12 | 16 | 0 | 17 |
| Cc1cccc(-c2cc(-c3c[nH]nc3-c3ccccn3)ccn2)c1 [GW679395] | 0 | 38 | 3 | 0 | 2 | 0 | 0 | 0 | 0 | 9 |
| CCC(=O)c1c(-c2ccccc2)c2cc(Cl)ccc2c(=O)n1Cc1cc(S(C)(=O)=O)n(CC(N)=O)n1 | 0 | 14 | 0 | 0 | 0 | 0 | 0 | 10 | 1 | 0 |
| C[C@@H]1CC[C@H](C(=O)NC2CCCCC2)CN1c1cc(-c2ccc3c(N)n[nH]c3c2)nc(N)n1 [GSK2291363] | 0 | 12 | 0 | 12 | 18 | 0 | 4 | 0 | 32 | 15 |
| O=C1NC(=O)C(c2ccccc2)=C1Nc1cccc(O)c1 [SB-390534] | 0 | 22 | 0 | 0 | 21 | 0 | 0 | 0 | 6 | 0 |
| COc1cc(Nc2ccnc3ccc(C(F)(F)F)cc23)cc(OC)c1OC [GW577382] | 0 | 17 | 0 | 29 | 9 | 0 | 3 | 31 | 23 | 22 |
| COc1cccc(C2=C(N(C)c3ccccc3)C(=O)NC2=O)c1 [SB-334865] | 0 | 11 | 0 | 3 | 0 | 0 | 0 | 0 | 12 | 0 |
| CCCNC(=O)Nc1ccc(Oc2ncnc3ccn(C)c23)cc1 | 8 | 1 | 0 | 23 | 0 | 0 | 6 | 6 | 0 | 3 |
| Cc1ccccc1COc1cc(-n2cnc3cc(Cl)ccc32)sc1C(N)=O [GW813349] | 24 | 35 | 0 | 2 | 0 | 0 | 11 | 9 | 0 | 29 |
